Source: PubChem BioAssay AID504882 (Broad Institute, 2011)
In all, about 1,200 compounds went through this assay and about 290 (24%) were called active. About 9% were inconclusive and are not listed. No rule for the calls is given here. These entries were drawn from the full list. Results with a measured potency or affinity are listed apart.

Assay: LCL viability reduction – cell-based, plate reader, cherry-picks, set 2, cytotoxicity control, dose response (AID 504882);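 also: 0% = neutral control wells and -100% = positive control wells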
Settings: EBV lymphoblastoid cells (LCL) viability; series mostly up to 19.5 µM; activity change, negative = cytotoxicity: at the top concentration

| Compound | activity change, negative = cytotoxicity |
| --- | --- |
| O=C(Cn1ccc(C(F)(F)F)n1)Nc1cccc(S(=O)(=O)N2CCCCC2)c1 | 6.79% (inactive) |
| O=C1C2CCCN2c2ccc(S(=O)(=O)N3CCOCC3)cc2N1Cc1ccccc1F (stereo not drawn) | 0.737% (inactive) |
| Cn1c(CC(=O)Nc2ccc(F)cc2)nnc1SCC(=O)Nc1nncs1 | 9.16% (inactive) |
| Cc1ccccc1N(C(=O)c1snc(C(N)=O)c1N)C(C(=O)NC1CCCCC1)c1ccc(O)cc1 (stereo not drawn) | 10.6% (inactive) |
| N#CCN(N=Nc1ccccc1)c1ccccc1 | 5.24% (inactive) |
| Cc1cc(/C=C2\Cc3ccccc3C2=O)c(C)n1-c1ccccc1 | -4.17% (inactive) |
| COC(=O)c1ccc(/C=C(/NC(=O)c2ccccc2)C(=O)N2CCOCC2)cc1 | 26.1% (inactive) |
| Cc1ccc(CCNC(=O)CCc2nc3ccccc3[nH]2)cc1 | 16.2% (inactive) |
| CC(=O)Nc1ccc(OCC(O)CNC(C)C)cc1 (stereo not drawn) | 7.6% (inactive) |
| CC1=C(C)C(OCCCl)N(c2cc(O)c(Cl)cc2F)C1=O (stereo not drawn) | 13.6% (inactive) |
| O=C(O)c1cccc(NC(=O)c2cn(-c3ccccc3)nc2-c2ccc(F)cc2)c1 | 12.6% (inactive) |
| N/C(=N\OC(=O)c1cccc(Br)c1)c1ccccn1 | 7.28% (inactive) |
| C/C(=N/NC(=O)c1cc(C2CC2)[nH]n1)c1cccs1 | 6.57% (inactive) |
| Cc1cc(C(=O)CSc2nnc(-c3cccs3)o2)c(C)n1-c1ccccc1 | 0.738% (inactive) |
| CN(Cc1ccc(F)cc1)C(=O)CN1CCN(S(=O)(=O)c2ccc3c(c2)OCCCO3)CC1 | 3.94% (inactive) |
| COc1cc(N(C)C)c([N+](=O)[O-])cc1C(=O)N1CCN(Cc2ccccc2)CC1 | 10.1% (inactive) |
| COc1ccc(CCNC(=O)CSc2ccsc2[N+](=O)[O-])cc1OC | 22.9% (inactive) |
| CCOc1ccc(NC(=O)Cn2cc(C(=O)CC)c3ccccc32)cc1 | 10.4% [at 6.8 µM] (inactive) |
| O=C(NC(Cc1c[nH]c2ccccc12)C(=O)Nc1ccc(F)c([N+](=O)[O-])c1)c1cccs1 (stereo not drawn) | -21.1% (inactive) |
| COc1ccc(/C=N/Nc2cc(OC)ncn2)cc1 | 1.43% (inactive) |
| Cc1ccc(C)c(S(=O)(=O)N2CCN(CC(=O)N3CCc4ccccc4C3)CC2)c1 | 19.5% (inactive) |
| Cc1ccc(NC(=S)Nc2cccc(S(=O)(=O)Nc3c(C)n(C)n(-c4ccccc4)c3=O)c2)cc1 | 9.53% (inactive) |
| O=C1N[C@@H](Cc2c[nH]c3ccccc23)COC(=O)[C@H](Cc2ccc(F)cc2)C/C=C\C[C@H]1CC(=O)N(CCO)Cc1ccccc1 | 25% [at 6.8 µM] (inactive) |

| Compound | activity change, negative = cytotoxicity |
| --- | --- |
| O=C(Nc1ccc(CN2CCOCC2)cc1)c1cc2ccccn2n1 | 15.2% (inactive) |
| O=C(Nc1ccc(N2CCOCC2)cc1)c1cnccn1 | 6.78% (inactive) |
| CSc1nc(N)nc(SCC(=O)C23CC4CC(CC(C4)C2)C3)c1C#N | -16.5% (inactive) |
| COc1ccc(C2CC(C(F)(F)F)n3ncc(C(=O)NCc4cccnc4)c3N2)cc1OC (stereo not drawn) | 15.4% (inactive) |
| O=C(CN1C(=O)c2ccccc2C1=O)NNC1=NS(=O)(=O)c2ccccc21 | 12.6% (inactive) |
| CCOc1cccc(CNc2nnnn2C)c1 | 9.74% (inactive) |
| CCCC(=O)NCCCc1nc2ccccc2n1C | 23.7% (inactive) |
| Nc1nc2ccccc2n1C(=O)c1ccccc1 | -8.2% (inactive) |
| COc1ccc(/C=C/c2nc3ccccc3c(=O)o2)cc1 | 4.96% (inactive) |
| CC(C)(C)n1nc(-c2ccc(Cl)cc2)c2c(N)ncnc21 | -15.3% (inactive) |
| O=C(CCNc1cccc(F)c1)c1cc2ccccc2o1 | 23.3% (inactive) |
| CCc1cc(=O)oc2c(CNCc3c(F)cccc3Cl)c(O)ccc12 | 8.05% (inactive) |
| Cc1cc(N2CCCC2=O)cc(C)c1S(=O)(=O)Nc1c(C)nn(C)c1C | 32.3% (inactive) |
| O=C(C=C1SCCS1)/C=C/c1ccco1 | -1.34% (inactive) |
| CC(C)(C)c1ccc(C(=O)Nc2nnc(SCC(=O)NCC3CCCO3)s2)cc1 (stereo not drawn) | -6.37% (inactive) |
| Cc1cc(NC(=O)CSc2ccnc(=O)[nH]2)no1 | 16.4% (inactive) |
| CC(C)Cc1ccc([C@H](C)C(=O)O)cc1 | 18.9% (inactive) |
| CS(=O)(=O)N(CC(=O)Nc1ccc(F)cc1F)C1CCCCC1 | 14.4% (inactive) |
| O=C1CCC(C(=O)N2CCCCCC2)CN1CCc1ccc(Cl)cc1 (stereo not drawn) | 20.2% (inactive) |
| S=C1SCN(Cc2ccccc2)CN1Cc1ccco1 | 12.7% (inactive) |
| O=C1/C(=C/c2cccnc2)SC(=S)N1Cc1ccco1 | 1.8% [at 6.8 µM] (inactive) |
| CC(C)NC(=O)N(C)C[C@H]1Oc2c(NC(=O)Nc3ccc4c(c3)OCO4)cccc2C(=O)N([C@H](C)CO)C[C@@H]1C | 4.16% (inactive) |
| O=C1CCCN2N=C(SCC(=O)Nc3ccc(Br)cc3)SC2=N1 | 9.82% (inactive) |

| Compound | activity change, negative = cytotoxicity |
| --- | --- |
| COc1ccc(S(=O)(=O)NCCc2csc(-c3cccnc3)n2)cc1 | 8.73% (inactive) |
| CC1Cc2ccccc2N1c1ncnc(N)c1[N+](=O)[O-] (stereo not drawn) | -9.34% (inactive) |
| CC(=O)Nc1ccc(NC(=O)C(c2ccccc2)c2ccccc2)cc1 | 21.4% (inactive) |
| O=C(Cc1ccc(Cl)cc1)NCC(=O)N1CCCCC1 | 25.1% (inactive) |
| CCOC(=O)c1cn2nc(N3CCCC3)ccc2n1 | 27.5% (inactive) |
| COc1cc2cc(C(=O)Nc3ccc4c(c3)OCCO4)[nH]c2cc1OC | 8.74% (inactive) |
| COc1cc(/C=N/NC(=O)c2cc(C34CC5CC(CC(C5)C3)C4)[nH]n2)ccc1O | 4.71% (inactive) |
| O=C(Nc1cc(S(=O)(=O)N2CCOCC2)ccc1Cl)c1ccncc1 | 5.54% (inactive) |
| COC(=O)[C@H](C)[C@H]1C[C@]1(C)[C@H](NC(=O)OCc1ccccc1)c1ccccc1 | 16.4% (inactive) |
| COc1ccccc1N1CCN(CCCNC(=O)C2CCCN(c3ncnc4c3nc3n4CCCCC3)C2)CC1 (stereo not drawn) | 16.8% (inactive) |
| CC(=O)c1c(C)[nH]c(C(=O)Nc2ccc(C)cn2)c1C | 29.2% (inactive) |
| Cc1ccsc1/C=N/NC(=O)c1ccc2c(c1)OCCO2 | -0.701% (inactive) |
| CCOC(=O)c1sc(NC(=O)CNCc2ccccn2)c(C(=O)OCC)c1C | -14.9% (inactive) |
| Cc1cccn2c(=O)c(C=NCCO)c(NCc3ccco3)nc12 | 10.4% (inactive) |
| Clc1ccccc1C1=Nn2c(nnc2-c2ccncc2)SC1 | -2.34% (inactive) |
| Cc1ccc(C(=O)Nc2cccc(C(F)(F)F)c2)cc1Nc1ncnc2nc[nH]c12 | -13.2% (inactive) |
| c1cncc(CNc2ncnc3ccc(-c4ccoc4)cc23)c1 | -1.4% (inactive) |
| Cc1sc2ncn(CC(=O)N3CCC(C(N)=O)CC3)c(=O)c2c1S(=O)(=O)N1CCOCC1 | 19.7% (inactive) |
| Cc1ccc(N2CCN(C3=NC(=O)/C(=C\c4cn[nH]c4-c4ccccc4)S3)CC2)cc1 | 1.34% (inactive) |
| CC1CCN(C(=O)/C(=C\c2cccs2)NC(=O)c2ccccc2)CC1 | 4.9% (inactive) |
| C=CCN(c1ccc(C(=O)Nc2ccc3c(c2)n(C)c(=O)n3C)cc1)S(C)(=O)=O | 6.74% (inactive) |
| COC(=O)c1cccc(COC(=O)c2ccccc2NC(=O)c2ccco2)c1 | 12.5% (inactive) |
